Source: PubChem
Only some compounds are listed: those with a hit (about 4.6% of all), similar ones and a draw of the others.
TRHR PAM = allosterically enhances the human TRH receptor. hit rate 0.66% among 360,000. enhancement, % at 2 µM. TRHR cells, fluo-8 calcium fluorescence, EC20 TRH enhancement. P34981; in the data active = enhancement above about 30%
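TRHR-expressing cells loaded with fluo-8 calcium dye were read kinetically (ex 480/em 530) during compound addition, then stimulated with an EC20 of TRH (10 nM final). Enhancement of the Gq-mediated intracellular calcium response was scored.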
TRHR agonist = TRH receptor (human) agonism. hit rate 0.18% among 360,000. activation, % at 2 µM. TRHR cells, calcium flux fluo-8, FDSS agonist mode
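Agonist-mode FDSS calcium read (Ex 480/Em 530, 1 s cycles) in 1536-well TRHR cells with fluo-8 dye, after 10-cycle baseline and 23 nL compound addition; TRH at EC20 (10 nM final) added afterwards for the enhancer phase.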
D1 potentiator = human D1 dopamine receptor positive modulation; P21728; HEK293 TREx D1 cells, calcium flux, dopamine EC20 potentiation; potentiation, % at 10 µM; hit rate 0.036% among 360,000; in the data active = potentiation above about 30%
Target sequence (P21728 whole entry, looked up): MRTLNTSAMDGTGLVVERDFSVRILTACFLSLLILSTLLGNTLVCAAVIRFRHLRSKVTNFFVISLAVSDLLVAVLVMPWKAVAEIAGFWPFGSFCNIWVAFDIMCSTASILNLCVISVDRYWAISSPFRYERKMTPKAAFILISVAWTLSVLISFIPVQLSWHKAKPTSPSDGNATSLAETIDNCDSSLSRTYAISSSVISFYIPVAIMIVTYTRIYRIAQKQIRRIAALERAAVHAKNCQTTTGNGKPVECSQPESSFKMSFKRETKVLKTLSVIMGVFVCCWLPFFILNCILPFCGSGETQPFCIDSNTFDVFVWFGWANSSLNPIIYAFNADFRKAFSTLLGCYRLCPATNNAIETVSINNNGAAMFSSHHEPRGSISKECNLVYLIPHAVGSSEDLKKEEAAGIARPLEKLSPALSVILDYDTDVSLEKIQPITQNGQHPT
Epigenetic reg = derepresses silenced GFP reporter in murine cells; murine LDR cells, GFP reporter derepression, 30 h; Potency, µM (highest dose often 53.9 µM), hits mostly activators; hit rate 0.2% among 280,000; AID 1865; active = well fitted activation curve with a large enough effect; inconclusive = small, poorly fitted or top-dose-only effect; also: nearly all actives have a fitted effect of over 60% in size
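Murine LDR cells carrying a silenced, genomically integrated CMV-driven GFP reporter were exposed to compound for 30 hours at 37 C. After PBS washes, GFP-positive cells (20–120 um objects) were counted by laser-scanning microplate cytometry.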
D1 antag = blocks dopamine activation of the human D1 receptor; P21728; HEK293 TREx D1 cells, calcium flux, dopamine EC80; hits give low values; activity change, negative = inhibition, % at 10 µM; hit rate 3.2% among 360,000; AID 504652; in the data active = activity change below about -30%
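Tetracycline-induced HEK293 T-REx cells with force-coupled D1 receptor were loaded with a no-wash calcium dye. Compound was added after a 10 s baseline and read kinetically for 180 s; EC80 dopamine was then added and calcium flux followed another 180 s.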
D1 ag = agonists of human D1 dopamine receptor; AID 504660; activation, % at 2 µM; HEK293 T-REx D1 cells, calcium flux, agonist mode; P21728; hit rate 1% among 360,000
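Inducible HEK293 T-REx D1 cells, force-coupled to calcium signalling, were plated at 4000 cells/well with tetracycline and held overnight at 30 C. After no-wash calcium dye loading, compound-evoked calcium rise over 180 s flagged agonists.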
Hits are given with their value. Rule as the data show it, unless noted: active = activation above about 30%; inactive = the rest.

How did Cc1ccc(CC(NC(=O)c2ccccc2)C(=O)NC(CC(C)C)C(=O)O)cc1 (centres undefined) do in these assays?
TRHR PAM: inactive; TRHR agonist: inactive; D1 potentiator: inactive; Epigenetic reg: inactive; D1 antag: inactive; D1 ag: inactive

What do the screens show for `Cc1ccc(S(=O)(=O)NC(CC(C)C)C(=O)NCC(c2ccco2)N2CCCCC2)cc1` (centres undefined)?
TRHR PAM: inactive; TRHR agonist: inactive; D1 potentiator: inactive; D1 antag: inactive; D1 ag: inactive

What do the screens show for `C#CC(C)(CC)NC(=O)Cn1nnc(-c2ccc(OCc3ccccc3F)cc2)n1` (centres undefined)?
TRHR PAM: inactive; TRHR agonist: inactive; D1 potentiator: inactive; Epigenetic reg: inactive; D1 antag: inactive; D1 ag: inactive

What do the screens show for `Cc1ccc(CNCC(O)c2ccccc2)s1` (centres undefined)?
TRHR PAM: inactive; TRHR agonist: inactive; D1 potentiator: inactive; D1 antag: inactive; D1 ag: inactive

Results for Cc1ccccc1NC(=O)/C=C/c1ccc([N+](=O)[O-])s1 ?
TRHR PAM: inactive; TRHR agonist: inactive; D1 potentiator: inactive; Epigenetic reg: 3.55µM; D1 antag: inactive; D1 ag: inactive

Results for S=C(Nc1ccc(N2CCOCC2)cc1)Nc1ccc2nc(-c3ccco3)c(-c3ccco3)nc2c1 ?
TRHR PAM: inactive; TRHR agonist: inactive; D1 potentiator: inactive; Epigenetic reg: inactive; D1 antag: inactive; D1 ag: 57

What do the screens show for `Cc1n[nH]c(C)c1N1C(=O)c2cccc3c(N4CCCCCC4)ccc(c23)C1=O`?
TRHR PAM: inactive; TRHR agonist: 126; D1 potentiator: inactive; Epigenetic reg: inactive; D1 antag: inactive; D1 ag: 281

Results for Cc1ccccc1Cn1c2ccccc2c2cnn(CC(=O)NCC(C)c3ccccc3)c(=O)c21 (centres undefined) ?
TRHR PAM: inactive; TRHR agonist: inactive; D1 potentiator: inactive; Epigenetic reg: inactive; D1 antag: inactive; D1 ag: inactive

What do the screens show for `Cc1cc(N2CCCC2)ccc1/C=C1\NC(=S)N(C)C1=O`?
TRHR PAM: inactive; TRHR agonist: 63.5; D1 potentiator: inactive; Epigenetic reg: inconclusive; D1 antag: inactive; D1 ag: 213.1

How did C=C1CC[C@H](O)C/C1=C/C=C1\CCC[C@]2(C)C([C@H](C)CCCC(C)(C)O)CC[C@@H]12 (some centres undefined) do in these assays?
Epigenetic reg: inactive

Results for COC(=O)c1cc(NC(=O)Nc2cccc(Cl)c2)ccc1Cl ?
TRHR PAM: inactive; TRHR agonist: inactive; D1 potentiator: inactive; Epigenetic reg: inactive; D1 antag: -41.4; D1 ag: inactive

How did CCOc1cccc(CNCCO)c1OCc1ccc(Cl)cc1 do in these assays?
TRHR PAM: inactive; TRHR agonist: inactive; D1 potentiator: inactive; Epigenetic reg: inactive; D1 antag: inactive; D1 ag: inactive

How did Cc1cc(C)cc(N/C(N)=N/c2nc(C)cc(C)n2)c1 do in these assays?
TRHR PAM: inactive; TRHR agonist: inactive; D1 potentiator: inactive; Epigenetic reg: inactive; D1 antag: inactive; D1 ag: inactive

What do the screens show for `Cc1ccc(C)c(Cn2cnc3c(cnn3C(C)(C)C)c2=O)c1`?
TRHR PAM: inactive; TRHR agonist: inactive; D1 potentiator: inactive; Epigenetic reg: inactive; D1 antag: inactive; D1 ag: 41

What do the screens show for `CC(C)c1cccc(C(C)C)c1NS(=O)(=O)c1cccs1`?
TRHR PAM: inactive; TRHR agonist: inactive; D1 potentiator: inactive; Epigenetic reg: inactive; D1 antag: -31.4; D1 ag: inactive

How did CC(=O)N1c2ccccc2Sc2ccccc21 do in these assays?
TRHR PAM: inactive; TRHR agonist: inactive; D1 potentiator: inactive; D1 antag: inactive; D1 ag: inactive

Results for COc1ccc(CNC(=O)CCc2nnc3n(CC(C)C)c(=O)c4ccccc4n23)cc1 ?
TRHR PAM: inactive; TRHR agonist: inactive; D1 potentiator: inactive; Epigenetic reg: inactive; D1 antag: inactive; D1 ag: inactive

Results for Cc1ccc(NC(=O)CN2C(=O)c3ccccc3C2=O)cc1 ?
TRHR PAM: 40; TRHR agonist: inactive; D1 potentiator: inactive; D1 antag: inactive; D1 ag: inactive

What do the screens show for `Cc1ccc(-c2noc(-c3ccccc3NC(=O)c3ccccc3)n2)cc1`?
TRHR PAM: inactive; TRHR agonist: inactive; D1 potentiator: inactive; Epigenetic reg: inactive; D1 antag: inactive; D1 ag: inactive

How did O=C(Nc1ccc2nc3n(c(=O)c2c1)CCCCC3)c1cc([N+](=O)[O-])ccc1F do in these assays?
TRHR PAM: inactive; TRHR agonist: inactive; D1 potentiator: inactive; D1 antag: inactive; D1 ag: inactive

What do the screens show for `CNc1cnn(-c2ccccc2)c(=O)c1Cl`?
TRHR PAM: inactive; TRHR agonist: inactive; D1 potentiator: inactive; Epigenetic reg: inactive; D1 antag: -71; D1 ag: inactive

How did Cc1ccc(S(=O)(=O)N2CCCC2)cc1C(=O)Nc1ccc(-n2cnnn2)cc1 do in these assays?
TRHR PAM: inactive; TRHR agonist: inactive; D1 potentiator: inactive; D1 antag: -31; D1 ag: inactive

What do the screens show for `COc1ccc(C(O)C2=CCCC2=O)cc1` (centres undefined)?
Epigenetic reg: inactive

Results for COc1ccc(-c2nc(CSc3nnc(C)n4c3cc3sccc34)c(C)o2)cc1 ?
TRHR PAM: inactive; TRHR agonist: inactive; D1 potentiator: inactive; Epigenetic reg: inactive; D1 antag: inactive; D1 ag: inactive

What do the screens show for `O=C(Nc1ccc2nc(SCC(=O)N3CCOCC3)sc2c1)c1ccc(Cl)cc1`?
TRHR PAM: inactive; TRHR agonist: inactive; D1 potentiator: inactive; Epigenetic reg: inactive; D1 antag: -37.6; D1 ag: inactive

Results for Cc1c(N2C(=O)/C(=C\c3ccc(N(C)C)cc3)N(C)C2=S)c(=O)n(-c2ccccc2)n1C ?
TRHR PAM: inactive; TRHR agonist: inactive; D1 potentiator: inactive; Epigenetic reg: inactive; D1 antag: inactive; D1 ag: 37.5

Results for O=C(O)CC1S/C(=N/N=C/C2CC=CCC2)NC1=O (centres undefined) ?
TRHR PAM: inactive; TRHR agonist: inactive; D1 potentiator: inactive; Epigenetic reg: inactive; D1 antag: -34.5; D1 ag: inactive

What do the screens show for `Cc1cccc(NC(=O)c2cnc3sc(N4CCCC4)nn3c2=O)c1C`?
TRHR PAM: inactive; TRHR agonist: inactive; D1 potentiator: inactive; Epigenetic reg: inactive; D1 antag: inactive; D1 ag: inactive

What do the screens show for `Cc1ccsc1C1C(C#N)=C(N)N(N(C)C)C2=C1C(=O)CCC2` (centres undefined)?
TRHR PAM: inactive; TRHR agonist: inactive; D1 potentiator: inactive; Epigenetic reg: inactive; D1 antag: -35.4; D1 ag: inactive

What do the screens show for `O=C(c1ccccc1)N1N=C(c2ccccc2)CC1c1cccs1` (centres undefined)?
TRHR PAM: inactive; TRHR agonist: inactive; D1 potentiator: inactive; D1 antag: -66.7; D1 ag: inactive
